Compound activity (PubChem)
HPGD inh = inhibitors of human 15-hydroxyprostaglandin dehydrogenase (HPGD); P15428; purified HPGD, NADH fluorescence kinetic, PGE2 substrate; Potency, µM, for inactives: top-dose activity change, negative = inhibition, actives largely listed as inhibitors; actives 4.3% (n = 150,000); AID 894
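20 nM HPGD preincubated 15 min at room temperature with compound in 50 mM Tris-HCl pH 8, 0.01% Tween 20. Started with 1 mM NAD+ and 30 uM prostaglandin E2; NADH fluorescence (360/450 nm) read 5 times over 30-s intervals, last minus first.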
Tau fibril ThT = blocks human tau fibril formation measured by thioflavin T. P10636. recombinant tau K18 P301L, heparin-induced fibrillization, ThT fluorescence. Potency, µM (top dose mostly 57.4 µM), for the others: at the highest dose activity, negative = inhibition, hits mostly inhibitors. actives 2.1% (n = 270,000). AID 1460; active = well fitted curve in the direction sought with a large enough effect; inconclusive = small, poorly fitted or top-dose-only effect, or another doubt; inactive = no such curve, though single readings can be large; an effect the other way counts as inactive or inconclusive; note: nearly all actives have a fitted effect of over 55% in size
Target sequence (P10636 561-689 P618L limits assumed): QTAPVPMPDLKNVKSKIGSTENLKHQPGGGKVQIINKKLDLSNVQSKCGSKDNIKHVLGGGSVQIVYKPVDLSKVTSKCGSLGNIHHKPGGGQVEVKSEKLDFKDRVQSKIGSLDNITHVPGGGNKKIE
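Fibril formation assay: tau K18 P301L at 15 uM with trace Alexa 594 label, heparin inducer 20 uM, pH 7 sodium acetate buffer, 37 C for 6 hr; endpoint ThT signal.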
Tau fluor counter = counter-screen for tau fibril formation inhibitors; tau K18 P301L (four-repeat tau fragment) Alexa594 fluorescence, heparin fibrillization; actives 0.93% (n = 280,000); Potency, µM (series often up to 57.7 µM), for inactives: at the top dose activity change, negative = decrease; AID 1463; active = well fitted curve in the direction sought with a large enough effect; inconclusive = small, poorly fitted or top-dose-only effect, or another doubt; inactive = no such curve, though single readings can be large; an effect the other way counts as inactive or inconclusive; note: nearly all actives have a fitted effect of over 55% in size
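Human K18 P301L tau (15 uM unlabeled plus 0.24 uM Alexa 594-labeled, final) in 100 mM sodium acetate pH 7 was mixed with compound and 20 uM heparin and incubated 6 hr at 37 C.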
Tau FP inhib = tau fibrillization inhibition (FP); P10636; K18 P301L tau heparin fibrillization, Alexa594 FP, 6 h; Potency, µM (highest dose often 57.7 µM), for inactives: at the top dose activity, negative = inhibition, usual class: inhibitors; actives 0.39% (n = 280,000); active = well fitted curve in the direction sought with a large enough effect; inconclusive = small, poorly fitted or top-dose-only effect, or another doubt; inactive = no such curve, though single readings can be large; an effect the other way counts as inactive or inconclusive; note: nearly all actives have a fitted effect of over 55% in size
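Read-out: fluorescence polarization of Alexa 594-labeled tau (0.24 uM), 555 nm excitation, 632 nm emission. Mixtures held 15 uM unlabeled K18 P301L, compound and 20 uM heparin, pH 7 acetate buffer, incubated 6 hr at 37 C.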
JMJD2E inh = inhibitors of human JMJD2E histone demethylase | AID 2147 | JMJD2E catalytic domain, FDH-coupled NADH fluorescence (FDH is formaldehyde dehydrogenase) | actives 1.6% (n = 230,000) | Potency, µM (top dose mostly 57.1 µM), for the others: at the top dose activity change, negative = inhibition, actives largely listed as inhibitors | B2RXH2;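 note: 0% = wells with enzyme and -100% = buffer wells without enzyme; nearly all actives have a fitted effect of over 50% in size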
ALDH1A1 block = ALDH1A1 (human) enzyme inhibition | actives 7.3% (n = 220,000) | P00352 | Purified ALDH1A1, NADH fluorescence, propionaldehyde substrate | Potency, µM (doses to about 75.3 µM), for the others: at the top dose activity, negative = inhibition, usual class: inhibitors | AID 1030;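 note: plate controls were no enzyme wells and a reference inhibitor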
Target sequence (P00352 whole entry, looked up): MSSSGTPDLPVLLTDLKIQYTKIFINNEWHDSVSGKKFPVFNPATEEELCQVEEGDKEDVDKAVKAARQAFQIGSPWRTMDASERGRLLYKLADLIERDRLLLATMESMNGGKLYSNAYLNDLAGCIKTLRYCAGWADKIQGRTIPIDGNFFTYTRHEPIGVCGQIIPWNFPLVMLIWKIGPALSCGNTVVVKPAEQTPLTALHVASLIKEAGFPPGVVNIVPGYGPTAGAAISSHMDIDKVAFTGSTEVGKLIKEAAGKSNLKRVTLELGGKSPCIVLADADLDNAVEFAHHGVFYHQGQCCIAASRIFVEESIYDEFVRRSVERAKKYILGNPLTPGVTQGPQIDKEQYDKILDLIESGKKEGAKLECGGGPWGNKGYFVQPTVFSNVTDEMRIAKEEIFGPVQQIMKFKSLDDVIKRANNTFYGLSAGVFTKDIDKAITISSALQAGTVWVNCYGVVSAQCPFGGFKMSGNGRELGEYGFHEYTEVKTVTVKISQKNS
* = called active by the depositor; ? = inconclusive; / = no result shown; [ ] = another dose, or the depositor's remark. Rows were chosen to be rich in hits. Some 9.9% of all compounds tested hit in one or more screens of this group. Unless noted, calls come from the whole dose curve; as a rule, active = well fitted inhibition curve with a large enough effect (not every such curve was filed as active); inconclusive = small, poorly fitted or top-dose-only effect, or another doubt; inactive = no such curve, though single readings can be large or run the other way. Unless noted, % is set by controls: 0 for no effect and ±100 for the full control effect; potency is the fitted concentration of half-maximal effect.

SMILES	HPGD inh	Tau fibril ThT	Tau fluor counter	Tau FP inhib	JMJD2E inh	ALDH1A1 block
S=c1[nH]nc(-c2cccs2)n1/N=C/c1c(Cl)cccc1Cl	/	-15.9%	-15.6%	2.5%	0.0%	15.8µM*
CSc1cccc(NC(=O)/C=C/c2ccco2)c1	/	?	-18.9%	-15.4%	-22.5%	3.16µM*
O=C(C[n+]1ccc(-c2cc(C(=O)Nc3cccc(C(F)(F)F)c3)c3ccccc3n2)cc1)c1cccc([N+](=O)[O-])c1	/	?	?	8.5%	-5.7%	-3.7%
Cc1cc(C)c(NC(=O)c2cc(CN3CCOCC3)on2)c(C)c1	/	-7.2%	-1.8%	0.0%	/	/
Cn1cc(-c2cc3n(n2)CCC(=O)N3CCCC(=O)NCc2ccc(F)cc2)c2ccccc21	/	1.4%	-23.1%	-1.4%	/	/
C/C(=N\Nc1ccc([N+](=O)[O-])cc1)c1ccc(-n2nncc2C)cc1	8.91µM*	7.08µM*	15.8µM*[quencher]	?	-3.2%	-12.9%
CCOc1ccc(N2C(=O)CS/C2=C(\C(Cl)=C(Cl)Cl)[N+](=O)[O-])cc1	-5.3%	15.8µM*	?	?	0.2%	22.4µM*
Cc1ccc(-n2c(N)c(C(=O)N3CCN(C)CC3)sc2=S)cc1	11.2µM*	?	-11.4%	?	-5.4%	22.4µM*
COc1ccc2[nH]c(=O)c3c(c2c1)OC(C)(C)C=C3	?	-10.2%	-17.6%	-6.0%	?	-6.5%
CC(C)c1nc(NCCO)c2nnn(Cc3ccccc3)c2n1	/	1.9%	-4.9%	-3.8%	-6.3%	-9.6%
CCSc1oc(-c2ccco2)nc1S(=O)(=O)c1ccc(Br)cc1	/	-13.1%	-29.7%	-8.4%	/	/
S=C(c1ccc(-c2cc(Cl)ccc2Cl)o1)N1CCCCC1	7.94µM*	0.4%	-0.5%	12.9%	4.4%	2.8%
Cc1nonc1CC(=O)N1CCc2c([nH]c3ccccc23)C1c1ccccc1F (stereo not given)	/	-0.1%	-4.1%	7.6%	-9.9%	?
CCOC(=O)C1=C(C)NC2=C(C(=O)c3ccccc32)C1c1ccc(O)cc1 (stereo not given)	-10.9%	10µM*	?	10.7%	-2.2%	7.1%
O=C(NC(=S)NCC1CCCO1)c1ccc(Cl)cc1Cl (stereo not given)	-5.3%	-2.9%	-2.5%	-3.5%	8.4%	-9.5%
CCN(CC)CCOc1ccc2c(c1)C(=NO)c1cc(OCCN(CC)CC)ccc1-2	-6.9%	?	-1.0%	-3.1%	0.2%	-0.4%
O=C(c1cc(-c2cccc(O)c2)on1)N1CCCCC1	4.47µM*	-6.4%	5.2%	7.1%	-0.2%	?
CC1CCN(C(=O)c2cc(-c3cccc(Cl)c3)on2)CC1	/	-11.2%	-11.6%	9.9%	/	/
O=S(=O)(NCc1ccc(Cl)cc1)c1ccc(Cl)nc1	-8.4%	-4.3%	-4.4%	-0.5%	2.0%	5.7%
CCc1ccc(-c2csc(NC(=O)C3CCCO3)c2C(=O)OC(C)C)cc1 (stereo not given)	-11.8%	-5.8%	-10.7%	1.0%	-7.5%	-5.1%
O=C(COC(=O)c1ccc2c(c1[N+](=O)[O-])C(=O)c1ccccc1C2=O)NC1CC1	/	10µM*	?	-5.2%	6.2%	?
O=Cc1ccc(-c2nc3ccccc3s2)o1	/	?	-2.3%	-8.8%	?	?
Oc1ccccc1Nc1nc(NCc2ccco2)c2ccccc2n1	/	?	17.8µM*[quencher]	-10.0%	-11.8%	/
c1ccc(Cn2nnnc2C(c2cccs2)N2CCCCCC2)cc1 (stereo not given)	4.3%	-17.2%	-12.8%	-6.3%	12.0%	14.1µM*
COc1ccc(NC(=O)c2ccccc2-c2ccccc2)cc1	/	2.0%	1.6%	2.8%	7.5%	-2.1%
SMILES	HPGD inh	Tau fibril ThT	Tau fluor counter	Tau FP inhib	JMJD2E inh	ALDH1A1 block
Cn1c2c(c(=O)c3ccccc31)CCC(C)(C)O2	28.2µM*	1.8%	3.3%	-0.7%	-16.8%	5.4%
Cc1ccc(S(=O)(=O)NCC(c2cccnc2)N(C)C)cc1 (stereo not given)	-8.8%	-3.9%	4.4%	4.5%	1.8%	31.6µM*
Cc1cc2c(cc(C(=O)NCc3cccnc3)n2Cc2ccc(Cl)cc2)o1	17.8µM*	?	-12.8%	2.7%	?	6.31µM*
Cc1ccc(-c2nnc(N3CCN(C(=O)COc4ccccc4)CC3)c3ccccc23)cc1	-17.7%	?	-11.2%	6.0%	-7.7%	28.2µM*
O=C(O)c1ccc(COc2ccc(Cl)cc2)o1	-12.5%	-3.1%	5.4%	9.7%	7.2%	3.4%
CCN(CC)S(=O)(=O)c1ccc(OC)c(NC(=O)COc2ccc3c(C)cc(=O)oc3c2)c1	?	-2.3%	-13.6%	-0.6%	?	?
O=C(NC1CCCCC1)C(c1ccncc1)N(Cc1ccccc1)C(=O)c1ccc(-c2ccccc2)[nH]1 (stereo not given)	-16.7%	-17.4%	-7.9%	2.1%	?	22.4µM*
CC(=O)c1ccc(NC(=S)N2CCC(O)CC2)cc1	/	-6.2%	-4.6%	3.1%	8.8%	-6.9%
Cc1ccc(-n2ncc3c(N4CCC(C)CC4)ncnc32)cc1C	/	-13.5%	-6.9%	8.2%	/	/
COc1ccc(Cn2c(CCC(=O)NCc3cccc(Cl)c3)nc3cccnc32)cc1	/	-17.8%	-15.2%	0.9%	/	/
Cc1cc(-c2n[nH]c(=S)o2)c(C)n1-c1ccccc1	-25.5%	?	-9.8%	-3.7%	-20.7%	3.55µM*
CNC(=O)Cn1nc(-c2ccc(Cl)cc2)c2ccccc2c1=O	/	-14.3%	-16.2%	2.3%	/	/
Nc1nc(N)c(S(=O)(=O)c2ccccc2)c(Nc2ccc(Br)cc2)n1	/	-9.0%	?	31.6µM*	/	/
CCOc1ccc(C(=O)OCc2cc(=O)n3nc(C(C)C)sc3n2)cc1	/	-2.3%	-0.9%	-3.4%	/	/
O=C(NC(NC(=S)Nc1ccccc1)C(Cl)(Cl)Cl)c1cccc(Cl)c1 (stereo not given)	-7.9%	8.2%	?	?	1.3%	?
Cc1ccccc1OCCNc1cc(N2CC(C)NC(C)C2)ccc1[N+](=O)[O-] (stereo not given)	/	17.8µM*	?	?	3.1%	-6.3%
CC1=NN(c2nc(-c3ccc(C)cc3)cs2)C(=O)C1N=Nc1ccccc1O (stereo not given)	/	2µM*	?	10.6%	3.0%	?
CC(CCN(C)C)OC(=O)c1ccc(C(C)c2ccccc2)o1 (stereo not given)	-5.8%	-12.2%	-8.3%	-5.6%	-0.2%	39.8µM*
Cc1[nH]c2ccccc2c1/C=N/NC(=O)C1CC1(c1ccccc1)c1ccccc1 (stereo not given)	-6.6%	?	5.01µM*[quencher]	-5.2%	-5.5%	-1.6%
